From PubChem BioAssay
Calls of active or inactive are those of the source.

Assays:
[1] = target: Albumin (Bos taurus) (UniProt P02769); assay: compounds binding labelled BSA control protein – biochemical, small-molecule microarray, Alexa647 label, 635/667 nm fluorescence, artefact control for SMM control protein annotation, profiling panel (AID 1118); conditions: BSA-A647 binding, fluorescence 635 nm, higher = more signal;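 note: score merges 667 nm emission intensity and signal-to-noise per printed compound spot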
[2] = probe aXIP binding to arrayed compounds – biochemical, NeuroSMM set, 635/667 nm fluorescence, primary screen (AID 1119); conditions: small-molecule microarray, higher = more signal, called active from +8 up or from −8 down;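 note: probe is the protein aXip251-270 applied at 1 µg/mL to compound-printed slides; binding of probe to printed compounds measured as 667 nm fluorescence plus signal to noise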
[3] = probe aNOTCH3 binding on compound microarray – biochemical, small-molecule microarray, 635/667 nm fluorescence, primary screen (AID 1120); conditions: higher = more signal;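 note: probe is a biotin-tagged antibody raised against NOTCH3 rather than NOTCH3 protein; score merges spot fluorescence near 667 nm with spot signal to noise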
[4] = probe aNOTCH2 binding on compound microarray – biochemical, small-molecule microarray, 635/667 nm fluorescence, primary screen (AID 1121); conditions: higher = more signal;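 note: score merges feature fluorescence read at 667 nm with its signal to noise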
[5] = target: Carbonic anhydrase 2 (Homo sapiens) (UniProt P00918); assay: compounds binding carbonic anhydrase 2 – biochemical, small-molecule microarray, Alexa647-labelled CAII, profiling panel (AID 1122); conditions: CAII-A647 binding fluorescence, higher = more signal
[6] = COS7 lysate on small-molecule microarray, probe aHis, 635 nm (AID 1123); conditions: COS7 cell lysate, fluorescence, higher = more signal;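 note: z-score combines 667nm fluorescence intensity with signal-to-noise per printed compound spot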
[7] = probe aLAP1 signal on lysate-treated microarray – cell lysate, small-molecule microarray, COS7 lysate, primary screen (AID 1124); conditions: probe aLAP1, fluorescence, higher = more signal;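 note: lysate comes from COS7 cells expressing LAP1 and is applied at 0.3 µg/mL; score merges spot fluorescence near 667 nm with signal-to-noise over triplicate slides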
[8] = tested on: Sam68 (KHDRBS1); assay: compounds binding KHDRBS1 protein – biochemical, small-molecule microarray, 635 nm fluorescence, primary screen (AID 1125); conditions: higher = more signal;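 note: score merges 667 nm channel intensity with signal to noise over triplicate slides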
[9] = tested on: Chordin-like protein 2 (CHRDL2); assay: compounds binding chordin-like 2 – biochemical, small-molecule microarray, 635 nm fluorescence, primary screen (AID 1126); conditions: fluorescence 635 nm, higher = more signal;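 note: printed compound slides probed with Chrdl2 protein at 4 µg/mL for 1 h at 4 C; score merges 667 nm emission intensity with signal to noise over three replicate slides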
[10] = target: Concanavalin-A (Canavalia ensiformis) (UniProt P02866); assay: compounds binding concanavalin A lectin – biochemical, small-molecule microarray, Alexa647 label, 635 nm, artefact control for SMM control protein annotation, primary screen (AID 1127); conditions: ConA-A647 binding fluorescence, higher = more signal;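 note: z combines 667 nm emission intensity with signal-to-noise across three replicate slides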
Chain of Concanavalin-A (Canavalia ensiformis) (P02866 whole entry, looked up): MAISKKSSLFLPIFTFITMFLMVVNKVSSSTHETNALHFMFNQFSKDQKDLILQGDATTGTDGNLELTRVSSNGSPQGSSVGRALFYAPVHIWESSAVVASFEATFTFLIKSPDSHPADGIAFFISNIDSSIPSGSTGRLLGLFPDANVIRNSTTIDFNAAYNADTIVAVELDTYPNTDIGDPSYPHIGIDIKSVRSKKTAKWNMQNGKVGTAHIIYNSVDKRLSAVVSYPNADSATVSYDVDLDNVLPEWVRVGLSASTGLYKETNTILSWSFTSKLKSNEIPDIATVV

Chain of Albumin (Bos taurus) (P02769 whole entry, looked up): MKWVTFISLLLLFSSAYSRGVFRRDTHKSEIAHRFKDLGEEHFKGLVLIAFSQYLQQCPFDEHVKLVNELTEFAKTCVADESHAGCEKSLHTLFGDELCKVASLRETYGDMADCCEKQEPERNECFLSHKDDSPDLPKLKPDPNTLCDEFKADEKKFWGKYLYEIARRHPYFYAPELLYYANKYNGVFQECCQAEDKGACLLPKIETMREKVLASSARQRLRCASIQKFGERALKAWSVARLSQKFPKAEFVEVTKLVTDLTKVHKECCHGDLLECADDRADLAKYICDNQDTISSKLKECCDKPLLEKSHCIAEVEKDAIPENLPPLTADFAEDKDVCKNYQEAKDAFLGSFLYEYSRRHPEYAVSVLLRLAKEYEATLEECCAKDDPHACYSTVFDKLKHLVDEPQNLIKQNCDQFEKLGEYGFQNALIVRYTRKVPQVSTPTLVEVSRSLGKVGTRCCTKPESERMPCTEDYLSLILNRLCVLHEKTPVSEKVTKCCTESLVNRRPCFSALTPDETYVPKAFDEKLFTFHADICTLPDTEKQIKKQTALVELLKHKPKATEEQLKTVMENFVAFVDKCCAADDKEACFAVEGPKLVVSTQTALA

Row | Compound | composite z-score [1] | composite Z-score [2] | composite z-score [3] | composite z-score [4] | composite z-score [5] | composite z-score [6] | composite z-score [7] | composite z-score [8] | composite z-score [9] | composite z-score [10]
1 | O=C(O)[C@@]1(Cc2ccccc2)N=C(c2ccc(OCCCO)cc2)O[C@H]1c1ccccc1 | 0.32 | -0.419 (inactive) | -0.0932 | -0.147 | 0.529 | 1.29 | -0.183 | 0.499 | -1.15 | 0.649
2 | [N-]=[N+]=NCc1ccccc1C[C@]1(C(=O)O)N=C(c2ccc(OCCCO)cc2)O[C@H]1c1ccccc1 | 0.954 | -0.37 (inactive) | -0.0414 | -0.0633 | 0.685 | 1.79 | 0.249 | 0.52 | -0.741 | 1.11
3 | COCCOC(=O)N1C(=O)[C@@]2(c3cc(C#CCC(C(=O)OC)C(=O)OC)ccc31)[C@H](c1ccccc1OCCO)N1[C@H](c3ccccc3)[C@H](c3ccccc3)OC(=O)[C@H]1[C@@H]2C(=O)N1CCc2cc(OC)c(OC)cc2C1 | 0.534 | 0.405 (inactive) | 0.134 | -0.16 | 0.45 | 0.833 | 0.211 | 1.29 | 0.787 | 1.16
4 | COc1ccc([Si](C)(C)[C@@H]2[C@@H](CC(=O)N(CCO)Cc3ccccc3)O[C@]3(C(=O)N(C)c4ccccc43)[C@H]2C)cc1 | 0.751 | 0.26 (inactive) | 0.0964 | 0.0022 | 0.516 | 0.855 | 0.0123 | 1.31 | 1.43 | 1.12
5 | COC(=O)[C@@]1(Cc2ccc(OC)cc2)[C@H]2c3cc(C(=O)N4CCCC4)n(Cc4ccccn4)c3C[C@H]2CN1C(=O)c1ccccc1 | 0.939 | -0.832 (inactive) | 0.277 | 0.246 | 0.82 | 1.55 | 0.285 | 1.31 | -0.761 | 0.906
6 | COC(=O)c1ccc(C23CC2(C(NP(=O)(c2ccccc2)c2ccccc2)c2ccccc2)C3)cc1 (stereo not given) | 0.982 | 0.117 (inactive) | 0.325 | 0.359 | 0.819 | 2.8 | 1.02 | 0.921 | -1.12 | 0.484
7 | COc1ccc(C(=O)Nc2cccc(CN3C(=O)[C@]4(O[C@H](CC(=O)N5CCC[C@H]5CO)[C@@H]([Si](C)(C)c5ccc(OC)cc5)[C@@H]4C)c4ccccc43)c2)cc1 | 0.114 | 0.535 (inactive) | -0.0044 | -0.112 | 0.485 | 1.79 | 0.276 | 1.01 | 0.76 | 1.02
8 | CC(C)NC(=O)[C@@H]1c2ccccc2C(=O)N(Cc2ccccc2)[C@H]1c1ccc(CO)cc1 | -0.113 | 0.601 (inactive) | 0.0237 | -0.0638 | 0.706 | 2.01 | 0.821 | -0.598 | -1.38 | -0.717
9 | CCCCC=C[C@@H](NC(=O)c1cccs1)c1ccccc1 | 0.84 | -0.544 (inactive) | 0.0435 | -0.0116 | 0.251 | 1.35 | 0.369 | 0.839 | -0.406 | 0.499
10 | CCOC(=O)[C@H]1C[C@H]2O[C@@]23C[C@H]1C(=O)N1CCCC1[C@@H]3O[Si](C)(C)C(C)(C)C (stereo not given in full) | -0.505 | 0.545 (inactive) | 0.0203 | -0.102 | -0.123 | 0.178 | -0.244 | -0.445 | -0.694 | -1.61
11 | CCOC(=O)C[C@H]1[C@H](OC(=O)Cc2ccc3c(c2)OCO3)[C@@H](NC(=O)C2CCCCC2)c2cc(OCCCO)ccc2N1C(=O)Cc1ccc(OC)cc1 | 0.343 | -0.145 (inactive) | 0.369 | -0.0993 | 0.231 | 0.557 | 0.366 | 1.15 | 0.107 | 0.343
12 | Cc1ccc(S[C@]2(C(=O)NC3CC3)CC(=O)N(C3CCCCC3)[C@@H]2c2ccc(CO)cc2I)cc1 | 0.599 | -0.186 (inactive) | 0.0426 | -0.123 | 0.408 | 1.31 | 0.396 | 1.28 | 0.0261 | 0.896
13 | CC(C)C[C@@H]1NC(=O)[C@H]2C[C@@H](C(=O)NCCCCCNC(=O)CS)[C@@H](c3cccc(OCCO)c3)N2C1=O | 0.258 | -0.014 (inactive) | 0.191 | -0.0358 | 0.561 | 1.32 | 0.438 | 1.3 | 1.39 | 1
14 | CC(C)Cc1ccc(CN2CC[C@@H](NS(=O)(=O)c3ccccc3)C2)cc1 | -0.623 | 0.119 (inactive) | -0.187 | -0.173 | -0.114 | 0.48 | 0.0054 | 0.532 | 0.449 | -0.36
15 | CC(C)C(=C=CC[C@H](O)c1ccccc1OCCO)C[C@H](O)c1ccccn1 | 0.161 | 0.41 (inactive) | 0.395 | -0.0488 | 0.632 | 0.559 | 1.61 | 0.861 | -0.161 | -0.0625
16 | CC(C)(C)OC(=O)CC[C@@]1(C(=O)NCCN2CCOCC2)N=C(c2ccc(OCCCO)cc2)O[C@@H]1c1ccccc1 | 1.03 | -0.548 (inactive) | 0.209 | 0.0129 | 0.539 | 1.46 | 0.275 | 1.3 | -0.0233 | 1.17
17 | CC(C)N1C(=O)C[C@@](C(=O)NCc2ccccc2)(c2ccc([N+](=O)[O-])cc2)[C@H]1c1ccc(CO)cc1 | 0.467 | 0.0119 (inactive) | -0.186 | -0.0617 | 0.702 | 2.37 | 0.506 | 1.31 | -0.791 | -0.0974
18 | NCCCCCCNC(=O)[C@H]1C[C@H]2C(=O)NCC(=O)N2[C@H]1c1cccc(OCCO)c1 | -0.512 | 0.727 (inactive) | -0.0311 | -0.153 | 0.536 | 1.07 | 0.295 | 1.29 | 1.37 | 1.1
19 | CCCCCCCCCCC(O)C1C=CC2C(=O)N(Cc3ccccc3)C(=O)C2N1n1cnnc1 (stereo not given) | 0.834 | 0.797 (inactive) | 0.435 | 0.0605 | 0.485 | 1.1 | 0.687 | 1.11 | -0.686 | 1.04
20 | COc1ccc([Si](C)(C)[C@@H]2[C@@H](CCn3cc([C@H](O)c4ccccc4)nn3)O[C@]3(C(=O)N(Cc4ccc(N5C(=O)c6cccc7cccc5c67)cc4)c4ccccc43)[C@H]2C)cc1 | 0.033 | -0.196 (inactive) | -0.13 | -0.155 | 0.403 | 0.791 | 0.017 | 0.268 | -0.177 | -0.13
21 | [N-]=[N+]=NCc1ccccc1C[C@@]1(C(=O)N2CCOCC2)N=C(c2ccc(OCCCO)cc2)O[C@@H]1c1ccccc1CN=[N+]=[N-] | 0.922 | 0.696 (inactive) | 0.713 | 0.266 | 0.586 | 2.61 | 1.29 | 1.31 | -0.725 | 1.14
22 | COc1ccc([Si](C)(C)[C@H]2[C@H](CC(=O)N(CCO)Cc3ccccc3)O[C@@]3(C(=O)N(Cc4cccc(N5CCC5=O)c4)c4ccccc43)[C@@H]2C)cc1 | 0.378 | 4.59 (inactive) | -0.0802 | -0.154 | 0.454 | 1.12 | 0.782 | 1.01 | 1.1 | 1.11
23 | CN1CCC(CCCO)=CC1c1ccc(CN2CCCC2)cc1 (stereo not given) | -0.225 | -0.554 (inactive) | 0.29 | 0.0088 | 0.665 | 1.46 | 0.714 | 1.32 | 1.5 | 0.776
24 | CC(C)N1C(=O)c2ccccc2[C@@H](C(=O)NCCCN(C)C)[C@@H]1c1ccc(CO)cc1 | 0.955 | -0.109 (inactive) | -0.15 | 0.0364 | 0.901 | 0.82 | 0.0206 | 0.297 | -1.91 | 0.289
25 | Cc1ccc(S[C@]2(C(=O)NCC(C)C)CC(=O)N(Cc3ccccc3Cl)[C@@H]2c2ccc(CO)cc2)cc1 | -0.968 | -0.12 (inactive) | -0.312 | -0.162 | 0.738 | 0.678 | -0.0092 | -0.897 | -0.796 | -1.88
